This is an account of results in PubChem BioAssay (EPA / NIEHS).

The term AC50 denotes the concentration at which the activity in the assay is half-maximal.

Holding throughout (conditions): mRNA level, 48 h; actives raise or lower the signal
Read-out in experiment [1]: Heat shock 70 kDa protein 1 (HSPA1A), gene 3303
Briefly: LTEA_HepaRG_HSPA1A: Life Technologies and Expression Analysis (LTEA) Assay for Heat shock 70 kDa protein 1 (HSPA1A) using HepaRG (AID 2283502). The essentials: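 HSPA1A induction in human HepaRG liver cells is measured after 48 h of chemical treatment (100 uM maximum, 0.5% DMSO vehicle). Expression comes from qRT-PCR normalized to endogenous controls.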

Read-out in experiment [2]: Hypoxia-inducible factor 1-alpha (Homo sapiens) (UniProt Q16665)
Briefly: LTEA_HepaRG_HIF1A: Life Technologies and Expression Analysis (LTEA) Assay for Hypoxia-inducible factor 1 (HIF1A) Trancription factor using HepaRG (AID 2283503).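 Note: HIF1A transcript by TaqMan qRT-PCR normalized to ACTB GAPDH and POLR2A.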 The essentials: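 HepaRG, 48 h exposure, 8-pt half-log series from 100 uM, 0.5% DMSO vehicle, duplicates. Readout: HIF1A transcript by qRT-PCR (Fluidigm array), housekeeping-normalised. Bidirectional curve fit vs DMSO baseline.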

Read-out in experiment [3]: 3-Hydroxy-3-Methylglutaryl-CoA Synthase 2 (HMGCS2), HMGCS2 (gene 3158)
Briefly: LTEA_HepaRG_HMGCS2: Life Technologies and Expression Analysis (LTEA) Assay for 3-Hydroxy-3-Methylglutaryl-CoA Synthase 2 (HMGCS2) using HepaRG (AID 2283504). In a few lines: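 This steatosis marker was read as HMGCS2 mRNA change in HepaRG cells treated 48 h with up to 100 uM chemical. Normalisation used housekeeping genes; activity in either direction was fitted relative to 0.5% DMSO vehicle.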

Read-out in another experiment: HGF (gene 3082)
Briefly: LTEA_HepaRG_HGF: Life Technologies and Expression Analysis (LTEA) Assay for Hepatocyte Growth Facto (HGF) using HepaRG (AID 2283505). In a few lines: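 Using HepaRG monolayers kept in 0.5% DMSO, chemicals were tested in duplicate over eight half-log concentrations from 100 uM for 48 h. Endpoint: HGF mRNA change relative to DMSO, normalized to ACTB/GAPDH/POLR2A.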

Read-out in experiment [4]: Insulin Like Growth Factor 1 (IGF1), IGF1 (gene 3479)
Briefly: LTEA_HepaRG_IGF1: Life Technologies and Expression Analysis (LTEA) Assay for Insulin Like Growth Factor 1 (IGF1) using HepaRG (AID 2283506). In a few lines: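 Using human HepaRG liver cells, IGF1 transcript induction or suppression is measured 48 h after dosing across eight concentrations capped at 100 uM. Values derive from bidirectional concentration-response fitting with DMSO as baseline.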

Read-out in experiment [5]: Intercellular Adhesion Molecule 1 (ICAM1), ICAM1 (gene 3383)
Briefly: LTEA_HepaRG_ICAM1: Life Technologies and Expression Analysis (LTEA) Assay for Intercellular Adhesion Molecule 1 (ICAM1) using HepaRG (AID 2283507). The essentials:
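Using the human liver line HepaRG, compounds are tested in duplicate over 48 h at concentrations up to 100 uM. Expression is determined by TaqMan qRT-PCR, normalized to endogenous controls, and analysed relative to 0.5% DMSO vehicle.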

Read-out in experiment [6]: Insulin-like growth factor-binding protein 1 (IGFBP1), IGFBP1 (gene 3484)
Briefly: LTEA_HepaRG_IGFBP1: Life Technologies and Expression Analysis (LTEA) Assay for Insulin-like growth factor-binding protein 1 (IGFBP1) using HepaRG (AID 2283508). The essentials:
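HepaRG, 48 h, 8 conc. (max 100 uM, half-log), duplicates, 0.5% DMSO. Readout: TaqMan qRT-PCR, ACTB/GAPDH/POLR2A normalisation. Fit: bidirectional vs DMSO.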

Read-out in experiment [7]: Interleukin 6 (IL6), IL6 (gene 3569)
Briefly: LTEA_HepaRG_IL6: Life Technologies and Expression Analysis (LTEA) Assay for Interleukin 6 (IL6) using HepaRG (AID 2283509). The essentials:
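HepaRG, ~100,000 cells/well, 48 h pre-culture; serum-free induction medium; cmpd 8-pt half-log from 100 uM, 0.5% DMSO, duplicate, 48 h. Lysis in RLT, TaqMan qRT-PCR; gain or loss vs DMSO.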

Read-out in experiment [8]: Interleukin 6 Receptor (IL6R), IL6R (gene 3570)
Briefly: LTEA_HepaRG_IL6R: Life Technologies and Expression Analysis (LTEA) Assay for Interleukin 6 Receptor (IL6R) using HepaRG (AID 2283510).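 For AC50: differentiated human HepaRG liver cells in serum-free induction medium; TaqMan qRT-PCR signal normalized to ACTB GAPDH and POLR2A housekeeping genes.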 In a few lines: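 Concentration-response in human liver HepaRG cells: eight concentrations from 100 uM downward by half-logs, 48 h exposure, 0.5% DMSO vehicle. IL6R mRNA change measured by qRT-PCR and fitted in both directions relative to vehicle.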

Read-out in experiment [9]: Potassium channel subfamily K member 1 (KCNK1), KCNK1 (gene 3775)
Briefly: LTEA_HepaRG_KCNK1: Life Technologies and Expression Analysis (LTEA) Assay for Potassium channel subfamily K member 1 (KCNK1) using HepaRG (AID 2283511). In a few lines:
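Gain or loss of KCNK1 mRNA is the read-out, quantified by qRT-PCR against three housekeeping genes after 48 h chemical treatment of human HepaRG liver cells. Concentrations ran from 100 uM downward in half-log steps, vehicle 0.5% DMSO.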

Read-out in experiment [10]: Keratin 19 (KRT19), KRT19 (gene 3880)
Briefly: LTEA_HepaRG_KRT19: Life Technologies and Expression Analysis (LTEA) Assay for Keratin 19 (KRT19) using HepaRG (AID 2283512). In a few lines: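 Readout is qRT-PCR of KRT19 mRNA, normalized to ACTB, GAPDH and POLR2A, from HepaRG cells treated 48 h with eight-point half-log dilutions topping at 100 uM. Activity in either direction is scored relative to 0.5% DMSO vehicle.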

Read-out in experiment [11]: JUN Transcription Factor, JUN (gene 3725)
Briefly: LTEA_HepaRG_JUN: Life Technologies and Expression Analysis (LTEA) Assay for JUN Transcription Factor using HepaRG (AID 2283513). In a few lines:
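Human HepaRG liver cells receive test chemicals in 0.5% DMSO for 48 h across an eight-point range topping at 100 uM. Expression changes in JUN are scored in both directions against the DMSO vehicle.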

Read-out in experiment [12]: Lipase C (LIPC), LIPC (gene 3990)
Briefly: LTEA_HepaRG_LIPC: Life Technologies and Expression Analysis (LTEA) Assay for Lipase C (LIPC) using HepaRG (AID 2283514). In a few lines:
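Read-out is LIPC transcript level by TaqMan qRT-PCR, normalized to three housekeeping genes, after 48 h chemical treatment of human HepaRG liver cells. Curves span eight concentrations topping at 100 uM; activity in either direction scored relative to 0.5% DMSO.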

Read-out in experiment [13]: Lipoprotein lipase (LPL), LPL (gene 4023)
Briefly: LTEA_HepaRG_LPL: Life Technologies and Expression Analysis (LTEA) Assay for Lipoprotein lipase (LPL) using HepaRG (AID 2283515). The essentials: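 Read-out is LPL transcript level by qRT-PCR, normalized to three housekeeping genes and fitted bidirectionally against the DMSO control. Human HepaRG cells received chemicals for 48 h at up to 100 uM.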

Read-out in experiment [14]: MicroRNA 122 (MIR122), gene 406906
Briefly: LTEA_HepaRG_MIR122: Life Technologies and Expression Analysis (LTEA) Assay for MicroRNA 122 (MIR122) using HepaRG (AID 2283516). Note: the transcript read is the microRNA miR-122. The essentials: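 HepaRG, 48 h exposure, 8-pt half-log from 100 uM, 0.5% DMSO; TaqMan qRT-PCR; bidirectional fit vs DMSO.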

Read-out in experiment [15]: matrix metalloproteinase-10 (MMP10), MMP10 (gene 4319)
Briefly: LTEA_HepaRG_MMP10: Life Technologies and Expression Analysis (LTEA) Assay for matrix metalloproteinase-10 (MMP10) using HepaRG (AID 2283517). The essentials: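 Gain or loss of MMP10 mRNA is fitted relative to the 0.5% DMSO vehicle. The human hepatic line HepaRG receives a 48-hour serum-free exposure, in duplicate, with a maximum concentration of 100 uM.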

Read-out in a further experiment: MYC, MYC (gene 4609)
Briefly: LTEA_HepaRG_MYC: Life Technologies and Expression Analysis (LTEA) Assay for MYC using HepaRG (AID 2283518). The essentials: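 Expression changes were scored by TaqMan qRT-PCR with ACTB, GAPDH and POLR2A normalization. Cultures in serum-free induction medium received duplicate 8-point concentration series, highest 100 uM, for 48 h; DMSO (0.5%) served as baseline.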

Read-out in experiment [16]: matrix metalloproteinase-3 (MMP3), MMP3 (gene 4314)
Briefly: LTEA_HepaRG_MMP3: Life Technologies and Expression Analysis (LTEA) Assay for matrix metalloproteinase-3 (MMP3) using HepaRG (AID 2283519). The essentials:
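HepaRG, human; 48 h dosing, 8 conc. (max 100 uM, half-log), duplicate, 0.5% DMSO. Readout: MMP3 transcript by Fluidigm TaqMan qRT-PCR, ACTB/GAPDH/POLR2A-normalised. Gain or loss fitted vs DMSO.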

Read-out in experiment [17]: Paternally Expressed 10 (PEG10), PEG10 (gene 23089)
Briefly: LTEA_HepaRG_PEG10: Life Technologies and Expression Analysis (LTEA) Assay for Paternally Expressed 10 (PEG10) using HepaRG (AID 2283520).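 For AC50: differentiated HepaRG human liver cells in serum-free induction medium with 0.5% DMSO; PEG10 transcript by qRT-PCR normalised to ACTB GAPDH and POLR2A.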 The essentials:
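Chemicals tested on HepaRG cells for 48 h, highest concentration 100 uM. PEG10 expression assessed by qRT-PCR relative to DMSO control.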

Active and inactive are the calls of the source. Rule for the calls: active = hit-call score of the fitted dose curve at least 0.9, where 1 is the maximum; inactive = score below 0.9.

Sequence of Hypoxia-inducible factor 1-alpha (Homo sapiens) (Q16665 whole entry, looked up): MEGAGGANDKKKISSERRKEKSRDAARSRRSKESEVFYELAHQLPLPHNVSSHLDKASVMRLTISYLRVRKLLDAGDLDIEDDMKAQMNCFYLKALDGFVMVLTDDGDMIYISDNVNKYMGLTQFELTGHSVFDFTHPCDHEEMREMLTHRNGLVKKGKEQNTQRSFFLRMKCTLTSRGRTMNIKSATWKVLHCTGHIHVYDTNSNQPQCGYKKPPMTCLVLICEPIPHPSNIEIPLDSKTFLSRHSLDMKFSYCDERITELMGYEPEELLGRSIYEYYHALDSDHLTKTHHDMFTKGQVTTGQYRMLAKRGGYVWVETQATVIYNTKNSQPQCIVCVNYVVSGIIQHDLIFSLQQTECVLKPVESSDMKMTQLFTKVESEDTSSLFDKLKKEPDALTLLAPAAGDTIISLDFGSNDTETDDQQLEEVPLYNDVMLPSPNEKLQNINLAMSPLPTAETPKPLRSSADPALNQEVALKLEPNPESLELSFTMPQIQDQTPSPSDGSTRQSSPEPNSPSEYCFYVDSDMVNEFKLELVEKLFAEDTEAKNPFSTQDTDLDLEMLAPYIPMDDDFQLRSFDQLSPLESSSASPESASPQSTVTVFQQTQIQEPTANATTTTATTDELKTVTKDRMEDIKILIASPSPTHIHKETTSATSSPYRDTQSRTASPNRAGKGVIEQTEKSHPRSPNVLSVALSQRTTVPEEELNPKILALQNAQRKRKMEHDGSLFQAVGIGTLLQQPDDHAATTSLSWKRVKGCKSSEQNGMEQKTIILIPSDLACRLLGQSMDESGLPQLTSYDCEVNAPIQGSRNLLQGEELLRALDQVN

`CON(C)C(=O)Nc1ccc(Cl)c(Cl)c1`: the result (in experiment [1]; in experiment [2]; with HGF (gene 3082); in experiment [5]; in [7]; in experiment [8]) was inactive. In addition, the molecule was called inactive in experiment [9], in [11], in experiment [14], in experiment [15] and in experiment [16]. Also, the AC50 was 63.4 µM (active) in experiment [3]; 50 µM (active) in experiment [4]; 50 µM (active) in experiment [6]; 48.5 µM (active) in experiment [10]; 31.6 µM (active) in [12]; 12.5 µM (active) in [13]. Further, the AC50 with MYC, MYC (gene 4609) is 78.6 µM (active); in experiment [17] it was 65.3 µM (active).

`COC(=O)C(C)Oc1ccc(Oc2ccc(Cl)cc2Cl)cc1` (stereo not given): the molecule was called inactive (in [1]; in experiment [2]; with HGF (gene 3082); in [4]; in experiment [5]; in experiment [6]). The result in experiment [7], in [8], in experiment [9], in experiment [11], in experiment [12] and in experiment [14] was inactive. In addition, the outcome was “inactive” in experiment [15]; “inactive” with MYC, MYC (gene 4609); “inactive” in experiment [16]. Besides, the AC50 was 17.5 µM (active) in experiment [3], 77 µM (active) in experiment [10], 27.6 µM (active) in experiment [13] and 10.4 µM (active) in experiment [17].

For `C#CCOS(=O)OC1CCCCC1Oc1ccc(C(C)(C)C)cc1` (stereo not given), the AC50 is 27.2 µM (active) in [1]; 26.4 µM (active) in experiment [2]; 25.6 µM (active) in experiment [3]; 20.1 µM (active) in the experiment with HGF (gene 3082); 19.5 µM (active) in experiment [4]; 14.6 µM (active) in [6]. The AC50 is 23.1 µM (active) in experiment [7]; 14.5 µM (active) in experiment [8]; 21.5 µM (active) in experiment [9]; 12.8 µM (active) in experiment [10]; 28.7 µM (active) in experiment [13]; 28.2 µM (active) in experiment [14]. The AC50 in experiment [15] was 22.5 µM (active); with MYC, MYC (gene 4609), 22.8 µM (active); in experiment [17], 24.2 µM (active). Moreover, the molecule was classed as inactive in [5], in experiment [11], in experiment [12] and in [16].

As for `CC(C)C1(C)N=C(c2nc3ccccc3cc2C(=O)O)NC1=O` (stereo not given), the call (in experiment [1]; in [2]; in [3]; with HGF (gene 3082); in experiment [4]; in [5]) was inactive. The molecule was classed as inactive in [6], in experiment [7], in experiment [8], in experiment [9], in experiment [10] and in [11]. In addition, the outcome in experiment [12] was “inactive”; in experiment [13], “inactive”; in experiment [14], “inactive”; in experiment [15] it was “inactive”; with MYC, MYC (gene 4609) it was “inactive”; in [16] it was “inactive”. In addition, the molecule was classed as inactive in [17].

As for `CCCCNC(=O)OCC#CI`, the AC50 in experiment [1] is 50 µM (active). The molecule was classed as inactive (in experiment [2]; in experiment [3]; in the experiment with HGF (gene 3082); in experiment [4]; in experiment [5]; in experiment [6]). For the same molecule, the result in experiment [7], in experiment [8], in experiment [9], in experiment [10], in [11] and in experiment [12] was inactive. The outcome in experiment [13] was “inactive”; in experiment [14] it was “inactive”; in [15], “inactive”; with MYC, MYC (gene 4609), “inactive”; in [16] it was “inactive”; in [17] it was “inactive”.
